Only some compounds are listed: those with a hit (about 7.6% of all), similar ones and a draw of the others.
KB-3-1 cytotox: kills parental KB-3-1 adenocarcinoma cells; KB-3-1 viability, CellTiter-Glo ATP luminescence, 72 h; Potency, µM (top dose mostly 46.1 µM), usual class: cytotoxic; actives 1.4% (n = 400,000); further: potency means the concentration at half of the fitted maximal effect; on the % scale 0 is the no-effect control and ±100 the full control effect; nearly all actives have a fitted effect of over 60% in size
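Using CellTiter-Glo luminescence, growth of non-resistant KB-3-1 adenocarcinoma cells is assessed 72 h after pin-tool compound addition at 37 °C. Normalized responses across the concentration series yield fitted curves.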
MCF10A rereplic: DNA re-replication induction in MCF 10a cells. MCF 10A DNA re-replication, Hoechst nuclear intensity, 48 h. Potency, µM (top dose mostly 46.1 µM), for the others: top-dose activity, positive = re-replication, usual class: activators. actives 2.9% (n = 350,000). AID 624296; further: potency means the concentration at half of the fitted maximal effect; % of control where 0% means no effect; nearly all actives have a fitted effect of over 50% in size
SW480 rereplic: induces DNA re-replication in SW480 colon adenocarcinoma cells; SW480 DNA re-replication, Hoechst DNA content imaging, 48 h; Potency, µM (titrated, usually from 46.1 µM), for the others: top-dose re-replication activation, usual class: activators; actives 1.8% (n = 340,000); AID 624297; further: potency means the concentration at half of the fitted maximal effect; % of control where 0% means no effect; nearly all actives have a fitted effect of over 55% in size
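Hoechst fluorescence of nuclei (405 nm excitation, 500-530 nm emission) measured by plate-scanning imager after 48 hr compound exposure at 37 C; re-replication scored as increased number of nuclei with elevated intensity.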
KB-V1 cytotox: KB-V1 MDR subline cytotoxicity | KB-V1 MDR cells viability, CellTiter-Glo, 72 h | Potency, µM (series often up to 46.1 µM), most hits filed as cytotoxic | actives 3.4% (n = 400,000) | AID 1347076; further: potency means the concentration at half of the fitted maximal effect; on the % scale 0 is the no-effect control and ±100 the full control effect; nearly all actives have a fitted effect of over 60% in size
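KB-V1 cells (P-gp-expressing MDR subline of KB-3-1) in phenol-red-free DMEM with 10% FBS were exposed to library compounds over a concentration series for 72 h at 37 degrees C. Viability read by CellTiter-Glo luminescence; concentration-effect curves fitted after normalization.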
KCNH2 3.1 inh: KCNH2 3.1 (human) potassium channel inhibition; U2OS KCNH2 3.1, thallium flux FluxOr; hits give low values; activity change, % (tested at about 1.8 µM); actives 0.95% (n = 340,000);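 active means maximum activity change below -70%; inconclusive means maximum activity change from -70% to -50%; inactive means maximum activity change above -50%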;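 further: thallium influx rate constant from kinetic fluorescence after stimulation buffer; on the % scale 0 is the no-effect control and ±100 the full control effect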
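Thallium flux via FluxOr fluorescence (Red40 quencher, 45 min loading) in U2OS cells virally expressing the KCNH2 3.1 isoform (1.77 x 10^8 /mL virus, overnight at 37 C). Rate constants from 2-min kinetic reads post-stimulation, normalised to positive and negative controls.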
hERG WT inh: inhibitors of human wildtype KCNH2 potassium channel; U2OS, BacMam KCNH2, thallium flux FluxOr; hits give low values; Q12809; activity change, % at 1.84 µM; actives 0.37% (n = 340,000);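 active means maximum activity change below -70%; inconclusive means maximum activity change between -70% and -50%; inactive means maximum activity change above -50%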; further: on the % scale 0 is the no-effect control and ±100 the full control effect
Target sequence (Q12809 whole entry, looked up): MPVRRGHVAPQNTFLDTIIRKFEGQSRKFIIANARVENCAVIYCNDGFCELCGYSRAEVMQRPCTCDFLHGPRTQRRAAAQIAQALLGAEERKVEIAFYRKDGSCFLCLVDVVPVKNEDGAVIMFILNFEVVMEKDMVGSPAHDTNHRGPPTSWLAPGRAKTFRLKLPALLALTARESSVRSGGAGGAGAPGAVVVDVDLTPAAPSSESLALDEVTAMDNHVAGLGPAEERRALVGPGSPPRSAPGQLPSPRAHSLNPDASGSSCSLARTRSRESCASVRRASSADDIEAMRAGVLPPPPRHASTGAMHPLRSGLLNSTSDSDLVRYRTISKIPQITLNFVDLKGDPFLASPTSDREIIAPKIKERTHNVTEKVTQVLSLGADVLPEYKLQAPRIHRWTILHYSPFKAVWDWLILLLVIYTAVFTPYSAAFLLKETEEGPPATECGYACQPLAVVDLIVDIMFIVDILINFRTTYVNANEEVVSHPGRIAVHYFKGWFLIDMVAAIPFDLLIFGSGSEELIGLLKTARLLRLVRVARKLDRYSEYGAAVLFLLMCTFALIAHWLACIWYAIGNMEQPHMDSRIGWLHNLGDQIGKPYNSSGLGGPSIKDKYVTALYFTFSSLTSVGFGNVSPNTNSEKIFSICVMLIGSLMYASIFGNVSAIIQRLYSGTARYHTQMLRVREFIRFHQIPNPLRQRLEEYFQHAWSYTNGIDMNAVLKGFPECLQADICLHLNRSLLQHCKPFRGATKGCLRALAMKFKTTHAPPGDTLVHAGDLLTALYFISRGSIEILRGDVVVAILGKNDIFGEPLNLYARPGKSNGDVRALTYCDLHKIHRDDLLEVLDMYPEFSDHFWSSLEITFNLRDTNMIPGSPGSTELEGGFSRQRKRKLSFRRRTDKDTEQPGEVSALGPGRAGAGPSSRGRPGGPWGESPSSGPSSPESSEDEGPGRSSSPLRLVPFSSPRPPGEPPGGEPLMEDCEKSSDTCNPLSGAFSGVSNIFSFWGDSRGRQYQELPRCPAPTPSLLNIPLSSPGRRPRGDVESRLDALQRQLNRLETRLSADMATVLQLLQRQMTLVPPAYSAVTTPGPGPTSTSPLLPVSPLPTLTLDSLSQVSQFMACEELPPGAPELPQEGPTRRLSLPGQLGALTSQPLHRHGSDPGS
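U2OS cells transduced with wild-type KCNH2 virus are loaded with FluxOr dye for 45 min, and thallium flux is measured in kinetic reads before and after stimulation buffer. Rate constants are normalized to DMSO controls.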
Numbers without * were called inactive; i = inactive; ? = inconclusive; nt = no result given. Unless noted, the call rests on the fitted dose curve; in most records, active means well fitted curve in the direction sought with a large enough effect; inconclusive means small, poorly fitted or top-dose-only effect, or another doubt; inactive means no such curve, though single readings can be large; an effect the other way counts as inactive or inconclusive.

SMILES	KB-3-1 cytotox	MCF10A rereplic	SW480 rereplic	KB-V1 cytotox	KCNH2 3.1 inh	hERG WT inh
CC(=O)OC[C@H]1O[C@@H](n2ncc(=O)[nH]c2=O)[C@H](OC(C)=O)[C@@H]1OC(C)=O	3.3µM*	-12%	?	8.2µM*	10	3
CCc1nn(C(C)C(=O)N2CCN(Cc3ccccc3)CC2)c(=O)c2cc3occc3n12 (stereo not drawn)	i	-4%	1%	i	8	-13
N#Cc1c(N)nc2c(c1-c1ccc(F)cc1)CCC2	i	13µM*	?	i	2	3
Cc1cccc(C)c1NC(=O)CSc1nc2ccccc2c(=O)[nH]1	i	5%	-1%	16µM*	-10	-2
CC(C)N1CCc2c(sc(NC(=O)c3nc4ccccc4s3)c2C(N)=O)C1	i	23%	?	?	-11	3
CCN(CC(=O)Nc1ccc(OC)cc1)C(=O)Cc1coc2cc(C)c(C)cc12	i	-1%	-1%	16µM*	0	3
COCCNC(=O)c1cnn2c(C(F)(F)F)cc(-c3ccc(C)cc3)nc12	i	4%	-4%	i	4	-16
CC(=O)c1ccc(S(=O)(=O)NCCC(=O)NC2CCN(Cc3ccccc3)CC2)cc1	i	11%	-14%	i	-18	15
COc1ncnc2sc(-c3ccccc3)cc12	i	-1%	2%	?	-11	3
CC(C)N1CCc2c(sc(NC(=O)c3cc(-c4cccs4)nc4ccccc34)c2C(N)=O)C1	?	18µM*	?	i	-27	3
Cc1c(C(=O)NCc2ccccn2)oc2c(Cl)cccc12	i	12%	0%	8.2µM*	-6	2
Cc1c(-c2ccc(F)cc2)nc(N)c(C#N)c1-c1ccco1	i	?	-13%	i	-14	1
CCCCN(C)c1nc(-c2ccco2)c2c(c1C#N)CC(C)(C)OC2	i	?	16µM*	i	-7	-5
CSCC[C@H](N)C(=O)NCC1CCC(C(=O)Nc2ccc3c(c2)OCO3)CC1 (stereo partly drawn)	i	-3%	-2%	i	-11	-7
Cc1cc(C)nc(-n2nc(C)c3c(C(=O)O)cc(-c4cccc(Br)c4)nc32)n1	i	0%	?	i	1	2
CCOC(=O)C1=C(CSCC(=O)OC)NC(=O)NC1c1cc(C)ccc1C (stereo not drawn)	i	-7%	-11%	i	4	-8
CN1CCN(c2nc(NCCOC34CC5CC(CC(C5)C3)C4)nc(OCC(F)(F)F)n2)CC1	i	3%	-3%	?	-71*	24
CC(C)(c1ccccc1)c1ccc(OCC(O)CNC2CCN(Cc3ccccc3)CC2)cc1 (stereo not drawn)	?	?	11%	18µM*	-26	24
Cn1cc(CN2CCCC(C(=O)c3cc(F)ccc3F)C2)c2ccccc21 (stereo not drawn)	i	-23%	0%	i	-5	47
O=C(Nc1ccccc1Cc1ccccc1)c1ccccc1NS(=O)(=O)c1ccc(Cl)s1	?	9.2µM*	?	2.6µM*	-4	-16
CCCN(C(=O)C1CCCN(c2ncnc3c2nc2n3CCCCC2)C1)c1ccc(F)cc1 (stereo not drawn)	?	?	11%	i	-9	-12
CCn1c(=S)[nH]c2cc(S(=O)(=O)N3CCCCC3)ccc21	i	-9%	-8%	13µM*	-3	16
CCCCCCCCN1C(=O)[C@H](CC(=O)NCc2cccs2)C[C@@]2(C(=O)OC)CCCCC=C12	?	nt	nt	21µM*	nt	nt
CCCCN1C=C(C(=O)OC)C(c2ccccc2C(F)(F)F)C(C(=O)OC)=C1	i	2.9µM*	9.2µM*	i	?	-3
COc1cc(OC)cc(C(=O)NC2CCN(CCCOc3ccccc3)CC2)c1	i	26%	-4%	i	-24	35
SMILES	KB-3-1 cytotox	MCF10A rereplic	SW480 rereplic	KB-V1 cytotox	KCNH2 3.1 inh	hERG WT inh
COc1cc(C=C(C#N)C(=O)c2ccccc2)cc(OC)c1OC	i	nt	nt	i	nt	nt
C=C(C)CCC(C)N1CCC(n2nccc2NC(=O)CCOc2ccccc2)CC1 (stereo not drawn)	i	0%	?	?	nt	-2
O=C(NCc1ccccn1)c1cc(-c2ccccc2Cl)nc2ccccc12	i	1%	-33%	18µM*	12	8
CCOc1ccccc1OCCOCCN1CCN(Cc2ccccc2)CC1	i	0%	-3%	?	14	10
Cc1ccc(Cl)cc1NC(=O)CCC(=O)O	i	-2%	-7%	?	11	13
CCCCNc1c2c(nc3c(-c4ccccc4)c(C)nn13)CCC2	i	21%	-15%	23µM*	-7	12
N#Cc1ccc(S(=O)(=O)Nc2ccccc2N2CCOCC2)cc1	i	5%	-9%	?	10	-6
CC(=O)NC(c1cc(Cl)c2cccnc2c1O)C(C)C (stereo not drawn)	i	-51%	?	?	nt	nt
CCOC(=O)c1cnc2ccc(OC)cc2c1NCc1ccccc1	i	11%	-7%	3.7µM*	-27	-4
Cc1cc(OCCCCn2ccnc2)cc(C)c1Cl	?	?	2%	?	8	16
OC(Cc1cccnc1)(c1ccccc1)c1ccccc1	?	0%	1%	18µM*	-7	-14
Cc1cc(C)cc(OCCNC(=O)c2cc(S(=O)(=O)N3CCOCC3)ccc2F)c1	23µM*	20%	?	?	1	0
COc1ccc(CC(=O)Nc2nnc(C(C)C)s2)cc1	i	4%	-4%	i	10	4
Cc1ccc(Cl)cc1N1CCN(C(CC(C)C)c2nnnn2CC2CCCO2)CC1 (stereo not drawn)	?	2.9µM*	-4%	?	-10	3
CCCCNC(=O)Cn1nc(N2CCN(c3ccccc3OC)CC2)ccc1=O	i	nt	nt	i	nt	nt
O=C(Nc1nn[nH]n1)c1cc(-c2ccc(Cl)c(Cl)c2Cl)nc2ccccc12	i	-2%	-1%	i	-1	-11
COc1cc(CCC(=O)OCC(=O)c2ccc[nH]2)cc(OC)c1OC	nt	-9%	-8%	nt	-2	-94*
